Consider five compounds from PubChem BioAssay.

Calls of active or inactive are those of the source.

Assay [1] in a line: small molecules captured by biotinylated probe aFSTL3 – biochemical, small-molecule microarray, fluorescence 635/667, stem cell growth factor project, primary screen (AID 1064).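 Note: measures binding of the biotinylated anti-FSTL3 antibody to printed compounds.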 To be noted: higher = more signal.
A short description of assay [2]: binders from COS7 lysate, DM2A8 probe, primary screen, torsin A project, cell lysate, small-molecule microarray, fluorescence 635/667 (AID 1065). As to conditions: higher = more signal, COS7 lysate expressing mutant human TOR1A.
Assay [3] can be described thus: small molecules captured by biotinylated probe aFGF2 – biochemical, small-molecule microarray, fluorescence 635/667, stem cell growth factor project, primary screen (AID 1067).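 Note: measures binding of biotinylated aFGF2 protein to printed compounds on slides; z-score merges feature fluorescence and signal-to-noise across triplicate slides.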 As to conditions: higher = more signal.
Assay [4] in a line: small molecules captured by biotinylated probe aFGF10 – biochemical, small-molecule microarray, fluorescence 635/667, stem cell growth factor project, primary screen (AID 1071).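 Note: score merges 667 nm spot intensity and signal to noise from triplicate slides.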 To be noted: higher = more signal.
Assay [5] addresses Neurogenic locus notch homolog protein 2 (Homo sapiens) (UniProt Q04721). The assay is described as follows: small molecules binding Notch2 protein – biochemical, small-molecule microarray, 635 nm fluorescence, stem cell growth factors, primary screen (AID 1073). As to conditions: higher = more signal.
The target of assay [6] is Pro-neuregulin-1, membrane-bound isoform (Homo sapiens) (UniProt Q02297). Description: small molecules binding neuregulin-1 protein – biochemical, small-molecule microarray, fluorescence 635/667, psychiatric disease protein project, primary screen (AID 1075).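 Note: score combines 667 nm spot fluorescence with signal to noise.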 To be noted: NRG1 binding, 635 nm fluorescence, higher = more signal.
The subject of assay [7] is Neuregulin-1 EGF-like domain. Description: small molecules binding NRG1 EGF domain – biochemical, small-molecule microarray, 635 nm fluorescence, primary screen (AID 1081).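 Note: binding of the protein to compounds printed on small-molecule microarray slides.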 As to conditions: higher = more signal.
A short description of assay [8]: FRG1 expression reporter modulators in myotubes – cell-based, C2C12 myotubes, firefly/Renilla luciferase, luminescence, FRG1 inhibition for FSHD, primary screen (AID 1084). As to conditions: FRG1 promoter luciferase, higher = more signal, called active from +8 up or from −8 down.
Assay [9] can be described thus: small molecules captured by biotinylated probe aFST – biochemical, small-molecule microarray, fluorescence 635/667, stem cell growth factor project, primary screen (AID 1086).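 Note: score merges 667 nm fluorescence with signal-to-noise of each printed compound spot.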 As to conditions: higher = more signal.
Assay [10] can be described thus: binders of probe aHhip on microarray, primary screen, stem cell growth factor project, biochemical, small-molecule microarray, fluorescence 635/667 (AID 1087).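 Note: score merges spot fluorescence at 667nm with spot signal to noise ratio.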 To be noted: higher = more signal.
Assay [11] deals with PRMT1 (protein arginine N-methyltransferase 1). The assay is described as follows: small molecules binding arginine methyltransferase PRMT1 – biochemical, small-molecule microarray, 635 nm fluorescence, primary screen (AID 1088).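 Note: binding of Prmt1 protein to compounds spotted on small-molecule microarray slides.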 As to conditions: higher = more signal.
Assay [12] in a line: growth effects on S. cerevisiae YJM789 – YJM789 clinical isolate, OD600, 24 h, basal, primary screen (AID 1089).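 Note: growth of clinical yeast isolate S. cerevisiae YJM 789 seeded 1000 cells per well; test concentration not given here.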 To be noted: higher = more signal, called active from +8 up or from −8 down.
Assay [13] in a line: S. pombe growth modifiers, basal conditions – strain 972, OD600, 24 h, no modulator, primary screen (AID 1090).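 Note: basal condition with compound alone and no growth modifier present; test concentration not given here.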 As to conditions: S. pombe 972 growth, higher = more signal, called active from +8 up or from −8 down.
The nature of assay [14]: budding yeast growth modifiers under rapamycin – strain BY4716, OD600, 96 h, primary screen (AID 1091). Note: test concentration not given here. To be noted: S. cerevisiae BY4716 + rapamycin, higher = more signal, called active from +8 up or from −8 down.
Assay [15] concerns the target Torsin-1A-interacting protein 2 (Homo sapiens) (UniProt Q8NFQ8). The assay is described as follows: small molecules binding lysate-expressed LULL1 – cell lysate, human LULL1 lysate, 635/667 nm fluorescence, primary screen (AID 1092).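 Note: probe is lysate of COS7 cells overexpressing human LULL1; score merges per-feature 667 nm fluorescence with signal-to-noise.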 To be noted: small-molecule microarray, hLULL1 lysate binding, 635 nm fluorescence; higher = more signal.
Assay [16] can be described thus: optical density change of DRC41 E. coli – strain DRC41, OD650, 24 h, E. coli filamentation project, primary screen (AID 1093).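 Note: MC1000 strain lacking acrAB efflux and sulA so SOS filamentation is blocked; test concentration not given here.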 To be noted: E. coli DRC41 growth, higher = more signal, called active from +8 up or from −8 down.
Assay [17] can be described thus: probe aLefty2 binding to arrayed compounds – biochemical, biotinylated probe, 635/667 nm fluorescence, primary screen (AID 1094).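 Note: score merges spot fluorescence near 667 nm with spot signal-to-noise ratio.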 As to conditions: small-molecule microarray, higher = more signal.
Assay [18] concerns Noggin (protein binding on small-molecule microarray). The assay is described as follows: small molecules binding Noggin protein – biochemical, 635/667 nm fluorescence, primary screen (AID 1095).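 Note: score merges 667 nm feature fluorescence with signal to noise over triplicate slides.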 To be noted: 635 nm fluorescence, higher = more signal.
Assay [19] concerns the target Neurogenic locus notch homolog protein 3 (Homo sapiens) (UniProt Q9UM47). The assay is described as follows: small molecules binding NOTCH3 protein – biochemical, 635/667 nm fluorescence, primary screen (AID 1096). As to conditions: small-molecule microarray, 635 nm fluorescence, higher = more signal.
Assay [20] in a line: probe aEGFR binding to arrayed compounds – biochemical, biotinylated probe, 635/667 nm fluorescence, primary screen (AID 1097).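 Note: probe is a biotinylated anti-EGFR antibody binding compounds printed on slides; score combines fluorescence near 667 nm and signal to noise of each spot.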 As to conditions: small-molecule microarray, higher = more signal.

Chain of Neurogenic locus notch homolog protein 3 (Homo sapiens) (Q9UM47 whole entry, looked up): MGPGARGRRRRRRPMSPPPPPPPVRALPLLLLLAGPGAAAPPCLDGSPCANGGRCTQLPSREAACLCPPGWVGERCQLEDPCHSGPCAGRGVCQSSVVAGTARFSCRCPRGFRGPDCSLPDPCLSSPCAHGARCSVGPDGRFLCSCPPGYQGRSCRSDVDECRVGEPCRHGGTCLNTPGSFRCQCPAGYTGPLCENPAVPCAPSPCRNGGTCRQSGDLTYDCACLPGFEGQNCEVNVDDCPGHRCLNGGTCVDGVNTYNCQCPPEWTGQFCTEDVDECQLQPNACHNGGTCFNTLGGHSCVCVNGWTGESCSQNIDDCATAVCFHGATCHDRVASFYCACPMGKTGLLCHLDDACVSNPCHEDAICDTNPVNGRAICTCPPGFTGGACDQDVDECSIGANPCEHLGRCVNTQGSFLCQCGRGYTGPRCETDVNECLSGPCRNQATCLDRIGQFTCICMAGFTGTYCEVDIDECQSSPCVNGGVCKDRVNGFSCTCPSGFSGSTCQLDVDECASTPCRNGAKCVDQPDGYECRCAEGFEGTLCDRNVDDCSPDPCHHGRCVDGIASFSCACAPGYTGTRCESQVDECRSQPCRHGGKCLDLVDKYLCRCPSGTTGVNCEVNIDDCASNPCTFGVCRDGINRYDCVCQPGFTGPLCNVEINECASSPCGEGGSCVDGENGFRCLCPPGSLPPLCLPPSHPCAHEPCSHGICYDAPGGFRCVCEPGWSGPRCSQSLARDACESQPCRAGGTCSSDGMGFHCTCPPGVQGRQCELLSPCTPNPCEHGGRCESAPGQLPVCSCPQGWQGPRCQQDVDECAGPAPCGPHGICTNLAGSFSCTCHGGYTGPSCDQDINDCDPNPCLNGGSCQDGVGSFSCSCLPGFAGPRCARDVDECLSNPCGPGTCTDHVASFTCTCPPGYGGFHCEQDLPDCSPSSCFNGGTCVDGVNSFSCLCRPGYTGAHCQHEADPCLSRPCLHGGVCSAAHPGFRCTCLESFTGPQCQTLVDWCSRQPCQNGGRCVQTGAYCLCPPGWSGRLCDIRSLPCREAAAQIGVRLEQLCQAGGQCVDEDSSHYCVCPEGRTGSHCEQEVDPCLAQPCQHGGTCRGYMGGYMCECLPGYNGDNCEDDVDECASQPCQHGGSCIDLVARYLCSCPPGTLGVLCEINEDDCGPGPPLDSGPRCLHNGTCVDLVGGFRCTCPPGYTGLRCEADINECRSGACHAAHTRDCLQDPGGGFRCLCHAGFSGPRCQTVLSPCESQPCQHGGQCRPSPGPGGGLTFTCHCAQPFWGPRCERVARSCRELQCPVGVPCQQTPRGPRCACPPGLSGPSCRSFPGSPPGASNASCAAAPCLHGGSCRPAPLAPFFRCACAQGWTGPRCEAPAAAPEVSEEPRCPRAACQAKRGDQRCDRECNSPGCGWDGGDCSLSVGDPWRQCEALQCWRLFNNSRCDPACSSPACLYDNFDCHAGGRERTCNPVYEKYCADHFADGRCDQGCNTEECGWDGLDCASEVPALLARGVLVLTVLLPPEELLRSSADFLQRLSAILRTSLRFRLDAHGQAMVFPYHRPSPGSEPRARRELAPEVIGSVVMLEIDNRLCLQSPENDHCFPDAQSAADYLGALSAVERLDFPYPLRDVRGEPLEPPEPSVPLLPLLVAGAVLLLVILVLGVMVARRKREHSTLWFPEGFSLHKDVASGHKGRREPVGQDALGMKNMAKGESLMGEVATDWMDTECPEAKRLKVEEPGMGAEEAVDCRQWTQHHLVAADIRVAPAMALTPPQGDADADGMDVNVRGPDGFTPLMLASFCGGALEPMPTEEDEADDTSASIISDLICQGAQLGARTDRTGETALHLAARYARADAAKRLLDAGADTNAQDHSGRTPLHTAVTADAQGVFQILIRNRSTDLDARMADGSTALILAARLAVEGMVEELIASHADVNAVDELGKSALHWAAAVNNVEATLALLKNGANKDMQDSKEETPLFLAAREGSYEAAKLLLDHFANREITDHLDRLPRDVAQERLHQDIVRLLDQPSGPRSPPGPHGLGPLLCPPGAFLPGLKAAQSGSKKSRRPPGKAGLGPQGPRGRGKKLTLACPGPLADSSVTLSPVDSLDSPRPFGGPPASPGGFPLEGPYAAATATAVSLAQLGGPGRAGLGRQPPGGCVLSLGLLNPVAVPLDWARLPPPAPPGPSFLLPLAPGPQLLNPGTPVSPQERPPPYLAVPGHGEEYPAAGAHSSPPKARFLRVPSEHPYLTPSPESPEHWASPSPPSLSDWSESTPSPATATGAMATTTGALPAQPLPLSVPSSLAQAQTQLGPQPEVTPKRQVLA
Chain of Neurogenic locus notch homolog protein 2 (Homo sapiens) (Q04721 whole entry, looked up, canonical isoform): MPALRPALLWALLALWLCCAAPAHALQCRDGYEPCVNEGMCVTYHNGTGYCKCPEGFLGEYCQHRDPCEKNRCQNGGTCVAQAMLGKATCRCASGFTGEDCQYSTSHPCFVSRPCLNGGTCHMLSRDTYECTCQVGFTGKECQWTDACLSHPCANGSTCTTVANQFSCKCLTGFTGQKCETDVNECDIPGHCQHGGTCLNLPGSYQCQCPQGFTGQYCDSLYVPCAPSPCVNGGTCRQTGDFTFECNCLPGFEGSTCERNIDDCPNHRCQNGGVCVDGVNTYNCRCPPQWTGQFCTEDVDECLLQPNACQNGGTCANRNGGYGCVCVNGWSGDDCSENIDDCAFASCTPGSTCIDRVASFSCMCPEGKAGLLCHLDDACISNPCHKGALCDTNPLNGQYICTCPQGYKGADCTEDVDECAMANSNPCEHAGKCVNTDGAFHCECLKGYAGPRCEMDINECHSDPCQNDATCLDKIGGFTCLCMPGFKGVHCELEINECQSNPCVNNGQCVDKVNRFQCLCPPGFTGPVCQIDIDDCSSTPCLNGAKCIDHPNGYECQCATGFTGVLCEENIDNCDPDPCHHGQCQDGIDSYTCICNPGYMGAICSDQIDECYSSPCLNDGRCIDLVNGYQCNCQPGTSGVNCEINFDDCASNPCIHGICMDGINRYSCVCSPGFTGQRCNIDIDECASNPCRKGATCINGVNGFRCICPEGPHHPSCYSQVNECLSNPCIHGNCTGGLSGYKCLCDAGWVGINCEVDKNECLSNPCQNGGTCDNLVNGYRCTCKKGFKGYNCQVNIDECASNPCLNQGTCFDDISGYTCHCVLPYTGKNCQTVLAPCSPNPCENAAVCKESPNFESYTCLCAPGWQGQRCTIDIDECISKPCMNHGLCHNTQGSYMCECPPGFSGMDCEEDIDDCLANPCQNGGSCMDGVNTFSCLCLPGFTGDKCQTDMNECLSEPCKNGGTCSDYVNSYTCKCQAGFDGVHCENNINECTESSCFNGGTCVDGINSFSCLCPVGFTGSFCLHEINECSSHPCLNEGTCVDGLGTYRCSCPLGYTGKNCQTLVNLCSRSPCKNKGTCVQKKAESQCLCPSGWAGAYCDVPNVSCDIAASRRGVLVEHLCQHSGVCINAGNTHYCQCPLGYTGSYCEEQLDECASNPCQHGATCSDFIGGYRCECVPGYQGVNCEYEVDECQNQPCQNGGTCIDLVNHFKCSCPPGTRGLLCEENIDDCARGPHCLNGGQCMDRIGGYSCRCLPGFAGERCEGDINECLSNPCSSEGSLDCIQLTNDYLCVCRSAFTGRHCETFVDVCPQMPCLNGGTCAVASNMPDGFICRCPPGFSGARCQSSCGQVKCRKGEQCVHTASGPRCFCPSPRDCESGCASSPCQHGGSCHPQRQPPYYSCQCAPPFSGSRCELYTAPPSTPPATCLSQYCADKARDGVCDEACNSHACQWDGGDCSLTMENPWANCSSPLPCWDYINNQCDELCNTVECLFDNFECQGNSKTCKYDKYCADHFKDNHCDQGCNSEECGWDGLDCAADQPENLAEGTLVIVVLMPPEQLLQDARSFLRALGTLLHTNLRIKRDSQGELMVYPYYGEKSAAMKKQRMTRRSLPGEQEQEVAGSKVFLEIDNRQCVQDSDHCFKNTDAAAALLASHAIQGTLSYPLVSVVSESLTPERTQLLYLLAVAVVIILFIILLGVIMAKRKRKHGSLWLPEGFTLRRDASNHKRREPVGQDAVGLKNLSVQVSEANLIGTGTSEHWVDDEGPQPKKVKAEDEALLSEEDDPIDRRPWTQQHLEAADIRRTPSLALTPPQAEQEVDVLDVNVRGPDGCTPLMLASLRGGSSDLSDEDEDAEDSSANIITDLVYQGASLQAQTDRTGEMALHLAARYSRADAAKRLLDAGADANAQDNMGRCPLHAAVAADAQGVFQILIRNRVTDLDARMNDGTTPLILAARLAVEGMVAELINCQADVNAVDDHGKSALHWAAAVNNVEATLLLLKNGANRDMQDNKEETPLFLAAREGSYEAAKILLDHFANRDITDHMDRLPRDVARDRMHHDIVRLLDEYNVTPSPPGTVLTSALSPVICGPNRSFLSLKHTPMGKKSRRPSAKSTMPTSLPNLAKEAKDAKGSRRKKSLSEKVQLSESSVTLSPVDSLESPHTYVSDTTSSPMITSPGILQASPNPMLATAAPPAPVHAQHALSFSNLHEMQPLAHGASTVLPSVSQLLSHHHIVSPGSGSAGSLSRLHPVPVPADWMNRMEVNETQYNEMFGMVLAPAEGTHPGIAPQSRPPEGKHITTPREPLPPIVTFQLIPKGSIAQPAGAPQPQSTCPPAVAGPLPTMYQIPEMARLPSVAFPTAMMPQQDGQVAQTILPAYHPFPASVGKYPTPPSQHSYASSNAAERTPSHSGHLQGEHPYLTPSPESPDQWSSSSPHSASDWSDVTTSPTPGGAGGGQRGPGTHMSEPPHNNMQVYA

As to `COC(=O)[C@@]1(Cc2ccc(F)cc2)[C@@H]2C(=CC(=O)[C@H]2CC(=O)C(=O)N(C)C)CN1C(=O)c1ccccc1`, the composite z-score in assay [1] is 0.581; in [2] it was -0.293; in [3] it was 0.293; in assay [4], 0.663; in assay [5], 1.71; in [6], 1.49. Further, the composite z-score stood at 1.36 in assay [7]; 1.45 in assay [9]; 2.1 in [10]; 1.14 in [11]; 3.5 in [15]; 0.393 in [17]. The composite z-score in assay [18] worked out at 0.171; in assay [19], 1.02; in [20] it was 0.396. For the same compound, the z-score is -0.524 (inactive) in assay [8]; 1 (inactive) in assay [12]; 1.84 (inactive) in [13]; 8.71 (active) in assay [14]; -0.399 (inactive) in [16].
For `CC(C)CON=C1C[C@@H](O)[C@@H](O)[C@@H]2[C@@H]3C(=O)N(C[C@@H]4CCCO4)C(=O)[C@@H]3CC[C@H]12`, the composite z-score in assay [1] was -0.549; in assay [2], 0.254; in [3] it was -0.116; in assay [4], 0.421; in assay [5], 0.595; in [6] it was -0.0414. For the same compound, the composite z-score is 0.59 in [7]; -0.179 in assay [9]; -0.406 in assay [10]; 0.976 in assay [11]; 1.39 in assay [15]; -0.234 in assay [17]. Moreover, the composite z-score in assay [18] was 0.468; in assay [19], 0.668; in assay [20], -0.0191. For the same compound, the z-score is -0.267 (inactive) in [8]; -1.04 (inactive) in assay [12]; 0.042 (inactive) in assay [13]; -0.435 (inactive) in [14]; 0.134 (inactive) in assay [16].
For the compound `N#Cc1ccc(NN2C(C(O)c3cccc4ccccc34)C=CC3C(=O)N(c4ccccc4)C(=O)C32)cc1` (stereo not given), the composite z-score in assay [1] is -0.0622; in assay [2], -0.182; in assay [3], 0.158; in [4], 0.829; in assay [5] it was 1.65; in assay [6] it was 1.63. Moreover, the composite z-score amounted to 1.21 in assay [7]; 0.889 in assay [9]; 0.0695 in [10]; 1.39 in assay [11]; 3.41 in [15]; 0.341 in [17]. Besides, the composite z-score in assay [18] was 0.157; in assay [19], -0.262; in assay [20] it was 0.0785. Also, the z-score is 0.025 (inactive) in assay [8]; 0.242 (inactive) in assay [12]; 2.28 (inactive) in [13]; 1.75 (inactive) in assay [14]; -0.339 (inactive) in [16].
`CCCC[C@@H](O)C1=C(C)C[C@H]2C(=O)N(Cc3ccccc3)C(=O)[C@H]2[C@H]1CO`: the composite z-score is -0.531 in assay [1]; 0.709 in [2]; -0.0564 in assay [3]; 0.185 in assay [4]; -0.0286 in [5]; 0.0467 in assay [6]. The composite z-score in assay [7] is -0.322; in assay [9] it was -0.0982; in [10], -0.0237; in assay [11], 0.18; in [15], -0.463; in assay [17], -0.0998. In addition, the composite z-score in assay [18] was 0.283; in assay [19] it was 0.15; in assay [20] it was -0.159. Further, the z-score was 0.778 (inactive) in assay [8]; -0.812 (inactive) in assay [12]; -2.19 (inactive) in assay [13]; 0.0211 (inactive) in assay [14]; 0.706 (inactive) in assay [16].
With `COCCCNC(=O)[C@@]1(Sc2ccc(C)cc2)CC(=O)N(Cc2ccccc2)[C@@H]1c1ccc(CO)cc1I`, the composite z-score in assay [1] is 0.438; in assay [2] it was 0.258; in [3], 0.193; in [4], -0.134; in assay [5], -0.895; in assay [6], 1.38. In addition, the composite z-score in assay [7] was -0.118; in assay [9] it was 0.458; in assay [10] it was 0.0327; in assay [11], 0.785; in [15] it was 0.936; in [17] it was 0.556. Moreover, the composite z-score is -1.53 in [18], -1 in assay [19] and 0.0097 in assay [20]. For the same compound, the z-score in [8] was -0.646 (inactive); in assay [12], -1.69 (inactive); in assay [13], -2.82 (inactive); in assay [14], 0.999 (inactive); in assay [16] it was 0.248 (inactive).
